Laboratory results as given in PubChem BioAssay AID624330 (Southern Research Specialized Biocontainment Screening …, 2012).
Several values for one entry are separate records, joined by “and”; a condition that tells them apart may be missing. Identical values can stand only once. In all, about 340,000 compounds went through this assay and about 2,100 (0.62%) were called active.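 The calls were made as follows: active = first-screen hits whose inhibition reached a set limit at any dose in the follow-up dose series; inconclusive = inhibition above the set first-screen limit but never retested; inactive = the rest.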 A selection follows. Entries with a potency or affinity are not part of this list.

Biological target: Rac GTPase-activating protein 1 (Homo sapiens) (UniProt Q9H0H5)
Assay: blockers of MgcRacGAP-driven Rac1 GTP hydrolysis – biochemical, ADP Hunter fluorescence, primary and confirmatory, confirmation (AID 624330);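 also: fluorescence reports GDP produced by GAP-driven GTP hydrolysis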
Conditions: MgcRacGAP-stimulated Rac1 GTP hydrolysis, at 30 µM, active compounds read high, GST-tagged Rac1 F28L mutant substrate

Chain of Rac GTPase-activating protein 1 (Homo sapiens) (Q9H0H5 whole entry, looked up): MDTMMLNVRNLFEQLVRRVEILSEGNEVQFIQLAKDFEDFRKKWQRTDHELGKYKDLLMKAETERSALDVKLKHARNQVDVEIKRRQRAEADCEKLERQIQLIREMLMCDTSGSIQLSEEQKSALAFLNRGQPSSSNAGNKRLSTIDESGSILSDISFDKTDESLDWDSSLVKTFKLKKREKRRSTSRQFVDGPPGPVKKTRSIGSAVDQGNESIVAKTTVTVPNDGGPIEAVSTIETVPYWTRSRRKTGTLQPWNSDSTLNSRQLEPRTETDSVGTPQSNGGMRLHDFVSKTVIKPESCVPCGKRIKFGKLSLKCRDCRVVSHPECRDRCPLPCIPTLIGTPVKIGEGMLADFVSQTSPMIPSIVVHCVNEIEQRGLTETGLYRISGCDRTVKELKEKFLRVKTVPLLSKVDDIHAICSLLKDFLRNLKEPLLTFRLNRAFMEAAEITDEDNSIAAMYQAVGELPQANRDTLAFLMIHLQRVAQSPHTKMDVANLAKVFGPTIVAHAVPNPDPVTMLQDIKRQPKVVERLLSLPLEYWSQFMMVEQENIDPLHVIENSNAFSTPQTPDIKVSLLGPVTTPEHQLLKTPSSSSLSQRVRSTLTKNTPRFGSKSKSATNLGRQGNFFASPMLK

inhibition, inactive:
COc1cc(CC(=O)OCc2cccc([N+](=O)[O-])c2)cc(OC)c1OC 2.78%
CCCCCC(=O)Nc1ccc(N2CCN(C(=O)CCC)CC2)cc1 -1.29%
CCOC(=O)C1(Cc2cccc(OC)c2)CCN(CC(O)CO)CC1 (stereo not drawn) -0.09%
CCOc1ccc(-c2nc3c(s2)CCc2onc(-c4ccc(OC)cc4)c2-3)cc1 1.06%
O=S(=O)(c1ccccc1Cl)N1CCCC1c1nc(-c2cccc(Cl)c2)no1 (stereo not drawn) 2.74%
C[C@@H](C(=O)OCC(=O)NCCc1ccc(S(N)(=O)=O)cc1)N1C(=O)C2CCCCC2C1=O (stereo partly drawn) -3.1%
CCCn1c(=S)[nH]c2cc(Cl)ccc21 9.71%
COc1ccc(-n2sc3c(c2=S)-c2cc(OC)ccc2NC3(C)C)cc1 -3.29%
COc1ccc2c(c1)-c1c(sn(-c3ccccc3)c1=S)C(C)(C)N2 18.2%
Cc1ccc(CNc2nc3ccccc3n2C)cc1 13.6%
CC(C)NC(=O)Nc1ccc2c(c1)C(=O)N([C@H](C)CO)C[C@H](C)[C@@H](CN(C)C(=O)Nc1ccc(C(F)(F)F)cc1)O2 12.5%
CCCN(CCC)CCOc1cc(C)ccc1C(C)C 18.2%
Cc1ccc(C(C)C)c(OCC#CCN2CCOCC2)c1 30.8%
O=C(c1cc2ccccc2oc1=O)N(Cc1ccccc1F)C1CCS(=O)(=O)C1 (stereo not drawn) 6.33%
OCCCNCc1ccc(Cl)cc1Cl -1.18%
COc1ccc(C)cc1NC(=O)n1ncc2cc(Cl)ccc21 8.15%
COc1cc(NC(=O)n2ncc3cc(Cl)ccc32)cc(OC)c1 5.31%
COc1ccc(S(=O)(=O)Nc2cccc(SC)c2)cc1C(=O)N1CCOCC1 9.83%
Cc1ccccc1C(=O)NC(=S)Nc1ccccc1N1CCCC1 13.5%
CC(=O)Nc1ccc(Nc2ccc([N+](=O)[O-])cn2)cc1 16.8%
O=[N+]([O-])C1=C(Nc2cccc3ccccc23)CS(=O)(=O)C1 9.69%
O=[N+]([O-])c1ccc(Nc2ccc(F)cc2)nc1 6.73%
Cc1ccc(NC2=C([N+](=O)[O-])CS(=O)(=O)C2)cc1 7.24%
O=C(CSc1ncccn1)Nc1ccc(Cl)c(S(=O)(=O)N2CCOCC2)c1 7.79%
CCOC(=O)N1CCN(CC(O)COc2c(OC)cccc2OC)CC1 (stereo not drawn) 9.23%
Cc1cc(C(=O)CCC(=O)Nc2ccc(C(N)=O)cc2)c(C)s1 15%
O=C(NC1CCCCC1)c1csnn1 -0.31%
Fc1ccccc1CN1CCCCCCC1 10.2%
CS(=O)(=O)N1CCN(Cc2ccccc2C(F)(F)F)CC1 8.59%
C=CCOc1ccccc1CN1CCCCCC1 13%
C=CCOc1ccccc1CN1CCSCC1 14.2%
Cc1ccccc1CN1CCN(Cc2ccccc2C(F)(F)F)CC1 25.3%
CCOC(=O)N1CCN(Cc2ccccc2F)CC1 17.8%
Cc1ccc(S(=O)(=O)N2CCN(Cc3ccccc3C(F)(F)F)CC2)cc1 13%
O=S1(=O)CCN(Cc2ccccc2C(F)(F)F)CC1 1.13%
O=C1CCCC2=C1C(c1cccc(O)c1)C1=C(N2)c2ccccc2C1=O (stereo not drawn) -0.19%
Cc1ccc(NC(=O)C2Cc3ccccc3C(=O)O2)cc1 (stereo not drawn) -7.83%
O=C(CN(C(=O)CCC(=O)Nc1ccccn1)C1CCCC1)NCc1ccccc1 4.99%
CCOc1ccccc1NC(=O)c1ccc2nc[nH]c2c1 4.69%
CCN(C(=O)COC(=O)c1ccc(=O)n(Cc2ccccc2)n1)C1CCCCC1 0.9%
O=S(=O)(NCC1CCCO1)c1ccc(Br)cc1 (stereo not drawn) 12.2%
CCOc1ccc(CCN2C(=S)N([C@@H](CC(C)C)CN3CCCC3CN3C(=S)NC[C@@H]3Cc3ccc(O)cc3)C[C@@H]2CC(C)C)cc1 (stereo partly drawn) 13.7%
Cc1csc(NC(=O)C2CCCN2C(=O)Oc2ccccc2)n1 (stereo not drawn) 7.03%
O=C(O)c1ccc(CSc2nnnn2-c2ccc(F)cc2)cc1 2.94%
Cc1cc(SCC(=O)c2ccc3c(c2)OCO3)nc2ccccc12 6.55%
Cc1cc(C)nc(SCC(=O)c2ccc(F)cc2)n1 3.61%
COc1ccc(-n2nnnc2SCC(=O)c2ccc(O)c(O)c2)cc1 9.34%
Cc1cc(C)nc(SCC(=O)c2ccc(C)c(C)c2)n1 -8.22%
Cc1cc(SCC(=O)O)nc2ccccc12 5.6% and 2.66%
COCCN(CC(=O)NCc1ccc(OC)cc1)C(=O)CCC(=O)Nc1nccs1 9.76%
COc1ccc(/C=C/C(=O)Oc2cc(C)[nH]c(=O)c2[N+](=O)[O-])cc1OC -3.35%
O=C(/C=C/c1ccc2c(c1)OCO2)NCCS(=O)(=O)N1CCN(c2ccccc2)CC1 -2.85%
Cc1cc(C)n(-c2cc(C)c(C)cc2Br)n1 4.26%
Cc1ccnc(Nc2nc(-c3ccc(Cl)cc3)cs2)c1 4.43%
Cc1ccnc(Nc2nc(-c3ccc(F)cc3)cs2)c1 7.49%
COc1ccc(-c2csc(Nc3cc(C)ccn3)n2)cc1OC 13.4%
Cc1ccnc(Nc2nc(-c3ccccc3)cs2)c1 12.8%
C[C@]12c3[nH]c4cc(-c5ccco5)ccc4c3CCN1C(=O)[C@@H](CC(=O)NCc1cccc(C(F)(F)F)c1)C[C@@H]2C(=O)N1CCCCC1 10.5%
CC(C)NC(=O)c1ccc(N(Cc2ccccc2)S(C)(=O)=O)cc1 4.09%
O=S(=O)(NCC1(N2CCOCC2)CCCCC1)c1ccccc1Cl -7.11%
CN1CCN(CCCC(=O)c2ccc(C3CCCC3)cc2)CC1 6.04%
O=C(O)c1cc([N+](=O)[O-])c(N2CCCC2)c([N+](=O)[O-])c1 9.56%
CCc1ccc(N(CC(=O)NC(C)(C)C)C(=O)CNC(=O)c2cccs2)cc1 11.2%
CCOC(=O)c1c(NC(=O)CCl)sc(CN(C)C)c1-c1ccccc1 -14%
Cn1c(=O)c2c(ncn2Cc2cccc(Cl)c2)n(C)c1=O 9.29%
Cc1ccc(S(=O)(=O)N2CCN(CC3CC4C=CC3C4)CC2)cc1 (stereo not drawn) 23.4%
O=C(CCC1CCCC1)N1CCN(C(=O)C2CC2)CC1 -4.27%
Cc1ccc(OCC(=O)N2CCN(S(C)(=O)=O)CC2)cc1 11.9%
O=C(CCC1CCCC1)N1CCC(N2CCCCCC2)CC1 21.7%
O=C(c1ccccc1F)N1CCN(CC2CC3C=CC2C3)CC1 (stereo not drawn) 27.7%
Cc1ccc(OCC(=O)N2CCCCCCC2)cc1 9.5%
CCN1CCN(CC2CC3C=CC2C3)CC1 (stereo not drawn) 24.6%
C1=CC2CC1CC2CN1CCN(c2ccccc2)CC1 (stereo not drawn) 14.6%
COc1ccccc1CN1CC(C(=O)NCC2(O)CCCCC2)CCC1=O (stereo not drawn) -29.3%
ONC=Nc1cccc2nonc12 4.4%
Cc1ccccc1NC(=O)COC(=O)c1cccc(S(=O)(=O)N2CCCCC2)c1 0.63%
COc1ccc(CCN(C(=O)C(F)(F)F)C(C(=O)NC2CCCCC2)c2ccc(C)s2)cc1OC (stereo not drawn) 4.06%
Cc1ccc(S(=O)(=O)N2CCN(C(=O)N(C)C)CC2)cc1 2.84%
O=C(Nn1cnc2ccccc2c1=O)c1ccc(Cl)c([N+](=O)[O-])c1 9.36%
COn1c(-n2nc(C)cc2C)nc2ccccc2c1=O 3.26%
O=C(COc1ccccc1)N1CCN(C(=O)COc2ccccc2)CC1 2.47%
CCS(=O)(=O)N1CCN(CC2CC3C=CC2C3)CC1 (stereo not drawn) 3.64%
O=C(COc1ccccc1)N1CCCC1 2.28%
CS(=O)(=O)N1CCN(CC2CC3C=CC2C3)CC1 (stereo not drawn) 26.4%
S=C(Cc1ccccc1)NCCc1ccccc1 9.14%
Cc1noc(C)c1N=Nc1ccc(Br)cc1C(=O)O 4.04%
O=C(NCc1ccc(Cl)cc1)c1ccncc1 6.54%
O=C(COn1nnc2ccc(S(=O)(=O)N3CCOCC3)cc21)NCc1cccc(Cl)c1 13.7%
COc1cc(Cc2cc(OC)c(O)c(OC)c2)cc(OC)c1O 6.74%
COc1cc(C(=O)C(=O)c2cc(OC)c(O)c(OC)c2)cc(OC)c1O 7.13%
Cc1ccc(S(=O)(=O)N2CCOCC2)cc1C(=O)Nc1nc(-c2ccccn2)cs1 13.7%
CCOc1ccc(S(=O)(=O)N2CCN(CC)CC2)cc1NC(=O)c1ccccc1F 0.51%
CCOc1cc(NC(=O)c2ccccc2OC)c(OCC)cc1NC(=O)c1ccccc1 -3.11%
CCn1c(C)cc(/C=C2/SC(=O)N(CC(=O)N3CCCC3)C2=O)c1C 8.19%
Cn1cnc2c1c(=O)n(Cc1cccc(Br)c1)c(=O)n2C 0.32%
O=c1cc(-c2ccccc2)oc2cc(O)c(O)c(O)c12 -59.8%
COc1c2ccoc2cc2oc(C)cc(=O)c12 6.29%
COc1cc2c(cc1OC)CN(CC(=O)Nc1ccccc1C(=O)NC1CC1)CC2 -6.05%
